# Compound activity deposited in PubChem by National Center for Advancing Translational Sciences (NCATS).
# PLK1 PBD block: inhibitors of human PLK1 polo-box domain binding; P53350; Plk1 PBD binding of FITC phosphopeptide, fluorescence polarization; Potency, µM, hits mostly inhibitors; 2.8% of 360,000 active; AID 720504; note: series mostly up to about 57 µM; nearly all actives have a fitted effect of over 65% in size
# BAZ2B inh: BAZ2B (human) inhibition; 4.4% of 360,000 active; Potency, µM (highest dose often 114 µM), actives largely listed as inhibitors; Q9UIF8; AID 504333; AlphaScreen BAZ2B-H3K14Ac peptide displacement; note: nearly all actives have a fitted effect of over 60% in size
#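 AlphaScreen displacement of biotin-H3(5-23)K14Ac peptide (50 nM final) from BAZ2B (50 nM final) in PBS pH 7.4, 0.01% Tween-20; complex preformed 30 min RT, then compounds (top 110 uM) 30 min RT, beads 20 min dark.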
# JMJD2A Tudor inh: JMJD2A Tudor domain (human) inhibition; O75164; 4.4% of 390,000 active; AlphaScreen JMJD2A-Tudor / H3K4me3 peptide binding; AID 504339; Potency, µM (highest dose often 114 µM), usual class: inhibitors; note: nearly all actives have a fitted effect of over 50% in size
# Sfp PPTase inh: blocks B. subtilis Sfp PPTase activity. Q9F4F7. 3.5% of 310,000 active. Potency, µM, actives largely listed as inhibitors. Biochemical Sfp PPTase activity, qHTS. AID 1490;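 note: the enzyme is Sfp with the accession as filed and its product quenches rhodamine fluorescence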
#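 Sfp 15 nM + cpd, 15 min RT; start w/ rhodamine-CoA 5 uM, BHQ-2-YbbR 12.5 uM (final); 50 mM Hepes pH 7.6, 10 mM MgCl2, 0.01% NP-40, 0.01% BSA; read 525/598 nm at 0 and 30 min.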
# G9a inh: blocks human histone lysine methyltransferase G9a. Q96KQ7. G9a H3K9 monomethylation, AlphaScreen, 2 h. Potency, µM (doses to about 102 µM), actives largely listed as inhibitors. 8.8% of 350,000 active. AID 504332; note: nearly all actives have a fitted effect of over 75% in size
#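 AlphaScreen read-out: biotin-H3K9 peptide (500 nM) methylation by 20 nM enzyme with 20 uM SAM, 2 h at room temperature after 15 min compound preincubation; anti-monomethyl H3K9 antibody plus donor/acceptor beads, 10 min dark.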
# HP1b binding inh: inhibitors of HP1-beta chromodomain binding to methylated histone tails. AlphaScreen HP1-beta / biotin-H3K9me3 peptide binding. AID 540317. 0.56% of 390,000 active. Potency, µM (highest dose often 114 µM), actives largely listed as inhibitors. P83916; note: nearly all actives have a fitted effect of over 70% in size
#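 HP1-beta protein (50 nM final) preincubated 30 min at room temperature with biotinylated H3(1-18)K9me3 peptide (50 nM) in PBS pH 7.4, 0.01% Tween-20, then compound added for 30 min. AlphaScreen streptavidin donor/nickel chelate acceptor beads (10 ug/mL final), 30 min dark, luminescence read.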
# A number is an active result; i = inactive; ? = inconclusive; nt = no result shown; ! = a repeat was not active; [ ] = remark or other dose. An excerpt weighted towards active compounds, which were near 12% of everything screened. Calls come from the whole dose curve; as a rule, active = well fitted curve in the direction sought with a large enough effect; inconclusive = small, poorly fitted or top-dose-only effect, or another doubt; inactive = no such curve, though single readings can be large; an effect the other way counts as inactive or inconclusive.
SMILES,PLK1 PBD block,BAZ2B inh,JMJD2A Tudor inh,Sfp PPTase inh,G9a inh,HP1b binding inh
CC1CCC/C(=N\NC(=O)Nc2ccccc2)C1 (stereo unspecified),i,i,i,i,40µM,i
CC(C)(C)C1CCc2nc(NC(=O)c3cccc(Cl)c3)sc2C1 (stereo unspecified),nt,i,i,nt,i,i
COc1ccc(CN2CC(=O)N(c3cc(Cl)ccc3OC)C2=S)cc1OC,?,i,i,i,?,i
CCC(C)NC(=O)CSc1c2c(nc3ccccc13)CCCC2 (stereo unspecified),16.8µM,i,i,i,i,i
CCOC(=O)c1cc2c(ccn2C)n1Cc1ccc(Cl)cc1,i,50µM,56µM,i,50µM,i
COc1ccc(/C=C2\SC(=S)N(CC3CCCO3)C2=O)cc1 (stereo unspecified),i,8.9µM,?,i,nt,?
COc1ccc(N2CCN(c3oc(Cc4ccccc4)nc3C#N)CC2)cc1,i,8.91µM,20µM,i,?,i
C=CCC(O)CC1C2C(CC(O)CC=C)C3C1C3C2OC(C)(C)C (stereo unspecified),nt,nt,nt,i,nt,nt
O=c1[nH]cnc2c1c(-c1ccccc1)cn2-c1ccc(Br)cc1,i,i,i,i,i,i
Cc1[nH]c2ccccc2c1Cc1nnc(SCc2ccccc2)o1,i,?,?,i,70.8µM,i
CCOc1cccc(/C=N/NC(=S)Nc2ccccc2[N+](=O)[O-])c1O,i,11µM,?,i,i,i
CCC(C)NC(=O)c1cc(-c2cccs2)nc2ccccc12 (stereo unspecified),i,i,i,i,i,i
CC1CCC2C(C1)Nc1c(C(=O)O)cccc1C2(C)C (stereo unspecified),i,79µM,i,i,nt,i
CCOC(=O)c1ccc(NC(=O)C(=O)NCc2ccncc2)cc1,i,i,i,i,i,i
O=C(O)c1ccc(N2Cc3ccccc3C2)cc1O,?,?,?,i,8.91µM,i
C=C(C)CSc1nc2nc(C)c(Br)cc2[nH]1,nt,i,nt,i,7.1µM,nt
COc1cccc(OC)c1C(=O)Nc1cc(Cl)ccc1N1CCOCC1,i,i,i,i,?,i
COc1ccc(CCC(=O)Nc2sccc2C#N)cc1,i,nt,i,i,?,i
CSCC[C@H](C=O)NC(=O)[C@H](CC(C)C)NC(=O)[C@H](CC(C)C)NC(C)=O,nt,nt,nt,i,nt,nt
CCOc1ccc(C(=O)NC(=S)NCc2cccnc2)cc1,i,i,i,i,1µM,i
Cc1ccc(Cn2c(SCC(=O)N(C)C3CCS(=O)(=O)C3)nc3ccccc3c2=O)cc1 (stereo unspecified),i,i,i,nt,i,i
CC(C)[C@H](NC(=O)C1CCN(S(=O)(=O)c2ccc(F)cc2)CC1)C(=O)NCc1ccco1,26.7µM,i,35.5µM,i,nt,i
O=C(Nc1ccccc1)c1cnc(N2CCCCC2)c2ccccc12,nt,i,i,nt,i,i
CCOc1ccccc1C1CC(=O)NC(C)=C1C(=O)OCc1ccc(C)cc1 (stereo unspecified),nt,i,i,nt,i,i
COc1cccc(/C=C2\SC(=S)N(CCCC(=O)N3CCCC3)C2=O)c1,i,31.6µM,44.7µM,i,39.8µM,?
SMILES,PLK1 PBD block,BAZ2B inh,JMJD2A Tudor inh,Sfp PPTase inh,G9a inh,HP1b binding inh
COc1cc(OC)c(-c2nn3c(-c4n[nH]c5c4CCC5)nnc3s2)cc1OC,nt,nt,i,nt,nt,i
COC(=O)c1ccc(NC(=S)NC2CCCCC2)cc1,i,i,i,i,nt,i
CCOC(=O)c1c(/N=C/c2cc(C)ccc2O)sc2c1CCN(C)C2,i,?,44.7µM,i,?,?
CN(C(=O)COC(=O)c1ccc([N+](=O)[O-])cc1)c1ccccc1,i,i,i,i,i,i
Cc1ccc(N(CC(O)CON=C2c3ccccc3-c3ccccc32)S(C)(=O)=O)cc1 (stereo unspecified),i,i,i,i,i,i
COc1ccc(CN2CCCCCC2)cc1Br,i,?,3.5µM,i,32µM,?
O=C(c1ccccc1)c1ccccc1,i,i,i,i,i[12.7 µM],i
O=C(/C=C/c1ccccc1)c1ccc2c(c1)OCCCCO2,i,i,i,i,i,i
CCc1ccccc1NC(=S)N1CCC(NC(=O)c2ccc(OC)cc2)CC1,i,i,i,i,i[0.501 µM],i
COC/C=C/C1=CC2=CC(=O)C(C)(OC(=O)c3ccc(Cl)nc3)C(=O)C2=CO1 (stereo unspecified),nt,nt,nt,i,nt,nt
CC1CCN(C(=O)C(C)OC(=O)CSc2ccc([N+](=O)[O-])cc2)CC1 (stereo unspecified),15µM,i,?,nt,i[12.7 µM],i
CCCCC/C=C\C/C=C\C/C=C\C/C=C\CCCCCC(=O)NCCCC(=O)O,nt,nt,nt,i,nt,nt
C#CCOCCOCCOCCNc1nc(N2CCN(C(=O)[C@H](CCCCN)n3cc(CN)nn3)CC2)nc(N2CCN(C(=O)[C@H](CCCCN)n3cc([C@@H](N)CC(N)=O)nn3)CC2)n1,i,nt,35µM,nt,nt,i
C[C@@H]1CN([C@H](C)CO)C(=O)CCCn2nncc2CO[C@H]1CN(C)Cc1ccc2cccnc2c1,i,nt,nt,nt,nt,nt
COc1ccc(C2Nc3ccccc3C(=O)N2Cc2ccccc2)cc1COc1ccc(F)cc1 (stereo unspecified),nt,nt,i,nt,nt,nt
CCOc1ccc2nc(NS(=O)(=O)c3ccc4c(c3)n(C)c(=O)n4C)sc2c1,i,56µM,i,i,?,i
